# From the supplement of paper PMC9262897, “Low-cost anti-mycobacterial drug discovery using engineered E. coli” (Nature Communications, 2022)
# Structures can show the parent of a compound that is named as a salt. ± gives the standard deviation of the averaged measurements.
# Assays:
# Assay in all cases: growth (OD600 after 10 h); higher = more growth (less inhibition)
# [1] = test system: E. coli TESEC Alr+ wild-type control; conditions: compound 0.1 mM; raw OD600 reference: median of DMSO wells 0.241, cell-free background 0.041
# Experimental: (§1)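 TESEC Mtb Alr E. coli, or the Alr+ wild-type control, in 384-well plates with Prestwick library compounds at 0.1 mM and 1% DMSO, across arabinose induction levels of 1E3 to 1E7 nM. Growth is read as OD600 after 10 h at 37 °C in triplicate biological replicates.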
# [2] = test system: E. coli TESEC Mtb Alr; conditions: compound 0.1 mM
# Experimental: as §1
# [3] = test system: E. coli TESEC Mtb Asd; conditions: compound 0.1 mM
# Experimental: (§2)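 TESEC E. coli strains in which the native enzyme is deleted and replaced by arabinose-inducible Mtb Asd, DapB, CysH or TrpD, each grown in its selective medium. Strains were screened against the Prestwick library at 0.1 mM and 1% DMSO in 384-well format at low and high arabinose induction. Growth is read as OD600 after 10 h in triplicate.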
# [4] = test system: E. coli TESEC Mtb DapB; conditions: compound 0.1 mM
# Experimental: as §2
# [5] = test system: E. coli TESEC Alr+ wild-type control; conditions: compound 0.1 mM; raw OD600 reference: median of DMSO wells 0.49, cell-free background 0.052
# Experimental: (§3)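 TESEC Mtb Alr E. coli (ΔaraC ΔtolC ΔentC Δalr ΔdadX, arabinose-inducible Mtb Alr) or the Alr+ wild-type control strain, grown in defined M9-fructose medium without D-alanine in 96-well plates with Prestwick library compounds at 0.1 mM and 1% DMSO. Low Alr induction is 0.1 µM arabinose and high induction is 10 mM arabinose.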
# [6] = test system: E. coli TESEC Mtb Alr; conditions: compound 0.1 mM; remark: listed apart in the source
# Experimental: as §3
# [7] = arabinose 1000 nM, raw OD600 reference: median of DMSO wells 0.294, cell-free background 0.041
# [8] = arabinose 10000 nM, raw OD600 reference: median of DMSO wells 0.264, cell-free background 0.041
# [9] = arabinose 100000 nM, raw OD600 reference: median of DMSO wells 0.201, cell-free background 0.041
# [10] = arabinose 1000000 nM, raw OD600 reference: median of DMSO wells 0.193, cell-free background 0.041
# [11] = arabinose 10000000 nM, raw OD600 reference: median of DMSO wells 0.146, cell-free background 0.041
# [12] = arabinose induction (level): High, raw OD600 reference: median of DMSO wells 0.331, cell-free background 0.041
# [13] = arabinose induction (level): Low, raw OD600 reference: median of DMSO wells 0.417, cell-free background 0.041
# [14] = arabinose induction (level): High, raw OD600 reference: median of DMSO wells […], cell-free background 0.041
# [15] = arabinose induction (level): Low, raw OD600 reference: median of DMSO wells 0.227, cell-free background 0.041
# [16] = arabinose 100 nM, raw OD600 reference: median of DMSO wells 0.413, cell-free background 0.052
# [17] = arabinose 10000000 nM, raw OD600 reference: median of DMSO wells […], cell-free background 0.052
Structure (SMILES),growth [1],"growth [2, 7]","growth [2, 8]","growth [2, 9]","growth [2, 10]","growth [2, 11]","growth [3, 12]","growth [3, 13]","growth [4, 14]","growth [4, 15]",growth [5],"growth [6, 16]","growth [6, 17]"
COC(=O)C1=C(C)NC(C)=C(C(=O)OCC(C)C)C1c1ccccc1[N+](=O)[O-] (stereo not drawn) [Nisoldipine],0.0411 ± 0.00044,0.189 ± 0.022,0.1989 ± 0.0016,0.133 ± 0.0061,0.101 ± 0.011,0.112 ± 0.0029,0.0578 ± 0.0013,0.0593 ± 0.0039,0.122 ± 0.0061,0.114 ± 0.0044,0.433 ± 0.007,0.386 ± 0.0062,0.223 ± 0.012
O=C(O)CCc1nc(-c2ccccc2)c(-c2ccccc2)o1 [Oxaprozin],0.143 ± 0.0053,0.169 ± 0.0038,0.206 ± 0.0029,0.102 ± 0.0063,0.0905 ± 0.0025,0.0775 ± 0.0013,0.223 ± 0.022,0.165 ± 0.0041,0.139 ± 0.0021,0.152 ± 0.0088,0.381 ± 0.039,0.3746 ± 0.0018,0.128 ± 0.0076
COc1cc(C)c(/C=C/C(C)=C/C=C/C(C)=C/C(=O)O)c(C)c1C [Acitretin],0.227 ± 0.0077,0.276 ± 0.0084,0.127 ± 0.0023,0.228 ± 0.03,0.06247 ± 0.00031,0.162 ± 0.0072,0.137 ± 0.015,0.145 ± 0.0072,0.153 ± 0.0019,0.1772 ± 0.00061,0.34 ± 0.0082,0.369 ± 0.0094,0.199 ± 0.02
CCc1c(C)[nH]c2c1C(=O)C(CN1CCOCC1)CC2 (stereo not drawn) [Molindone hydrochloride],0.221 ± 0.013,0.3135 ± 0.00076,0.251 ± 0.011,0.202 ± 0.018,0.166 ± 0.0061,0.1542 ± 0.0015,0.274 ± 0.06,0.36 ± 0.064,0.189 ± 0.0083,0.25 ± 0.025,0.472 ± 0.013,0.409 ± 0.016,0.33 ± 0.017
CCCN(CCC)C(=O)C(CCC(=O)O)NC(=O)c1ccccc1 (stereo not drawn) [Proglumide],0.255 ± 0.0056,0.282 ± 0.036,0.29 ± 0.017,0.22 ± 0.025,0.188 ± 0.0035,0.17 ± 0.0066,0.318 ± 0.075,0.368 ± 0.053,0.205 ± 0.018,0.246 ± 0.019,0.477 ± 0.079,0.415 ± 0.021,0.376 ± 0.033
CCCC(C(=O)OCCN(CC)CC)(c1ccccc1)c1ccccc1 [Proadifen hydrochloride],0.0491 ± 0.0002,0.04737 ± 0.00042,0.04077 ± 0.00038,0.0496 ± 0.0007,0.04163 ± 0.00032,0.04523 ± 0.00015,0.0541 ± 0.001,0.0665 ± 0.012,0.126 ± 0.0053,0.129 ± 0.0055,0.0545 ± 0.001,0.319 ± 0.17,0.0643 ± 0.01
CC(C)NC[C@H](O)COc1cccc2ccccc12 [(S)-propranolol hydrochloride],0.202 ± 0.0096,0.263 ± 0.011,0.295 ± 0.0058,0.18 ± 0.016,0.191 ± 0.014,0.149 ± 0.0089,0.279 ± 0.071,0.308 ± 0.043,0.173 ± 0.025,0.231 ± 0.051,0.497 ± 0.031,0.424 ± 0.0079,0.332 ± 0.016
CCN1CCN(C(=O)N[C@@H](C(=O)N[C@@H]2C(=O)N3[C@@H]2SC(C)(C)[C@@H]3C(=O)O)c2ccccc2)C(=O)C1=O [Piperacillin sodium salt],0.237 ± 0.0061,0.295 ± 0.014,0.268 ± 0.0055,0.204 ± 0.0097,0.201 ± 0.0086,0.133 ± 0.0047,0.328 ± 0.021,0.4754 ± 0.0046,0.204 ± 0.01,0.207 ± 0.025,0.508 ± 0.061,0.405 ± 0.013,0.354 ± 0.011
Cc1cc(C(C)(C)C)c(O)c(C)c1CC1=NCCN1 [Oxymetazoline hydrochloride],0.236 ± 0.0092,0.302 ± 0.0066,0.263 ± 0.014,0.196 ± 0.011,0.17 ± 0.011,0.165 ± 0.011,0.372 ± 0.07,0.416 ± 0.035,0.202 ± 0.016,0.251 ± 0.028,0.514 ± 0.062,0.414 ± 0.013,0.328 ± 0.011
Cc1ccc(C)c(OCCCC(C)(C)C(=O)O)c1 [Gemfibrozil],0.2143 ± 0.0012,0.258 ± 0.0058,0.22 ± 0.0045,0.163 ± 0.0097,0.153 ± 0.0071,0.121 ± 0.0017,0.202 ± 0.051,0.214 ± 0.0039,0.161 ± 0.029,0.195 ± 0.055,0.41 ± 0.018,0.354 ± 0.037,0.261 ± 0.011
C#CCN(C)Cc1ccccc1 [Pargyline hydrochloride],0.25 ± 0.0048,0.291 ± 0.0091,0.278 ± 0.0057,0.206 ± 0.02,0.19 ± 0.0033,0.142 ± 0.0058,0.34 ± 0.035,0.429 ± 0.047,0.177 ± 0.0081,0.194 ± 0.0055,0.516 ± 0.11,0.412 ± 0.0092,0.357 ± 0.007
Clc1ccc(C(Cn2ccnc2)OCc2csc3c(Cl)cccc23)c(Cl)c1 (stereo not drawn) [Sertaconazole nitrate],0.0563 ± 0.0014,0.0558 ± 0.0094,0.07 ± 0.0042,0.057 ± 0.0028,0.06457 ± 0.00042,0.0588 ± 0.0084,0.0594 ± 0.0039,0.0635 ± 0.0047,0.0687 ± 0.0033,0.0671 ± 0.0089,0.129 ± 0.036,0.12 ± 0.024,0.123 ± 0.0052
Cc1cc2c(s1)Nc1ccccc1N=C2N1CCN(C)CC1 [Olanzapine],0.207 ± 0.0059,0.286 ± 0.014,0.267 ± 0.0071,0.183 ± 0.015,0.158 ± 0.006,0.136 ± 0.0056,0.305 ± 0.043,0.457 ± 0.018,0.213 ± 0.029,0.249 ± 0.026,0.502 ± 0.029,0.403 ± 0.014,0.319 ± 0.01
COC1=CC(=O)C[C@@H](C)[C@]12Oc1c(Cl)c(OC)cc(OC)c1C2=O [Griseofulvin],0.223 ± 0.0068,0.2842 ± 0.002,0.2487 ± 0.002,0.208 ± 0.021,0.0853 ± 0.0022,0.135 ± 0.006,0.241 ± 0.051,0.385 ± 0.11,0.174 ± 0.0029,0.233 ± 0.022,0.514 ± 0.041,0.416 ± 0.013,0.21 ± 0.032
CCN(CC)CCOC(=O)C1(c2ccc([N+](=O)[O-])cc2)CCCC1 [Nitrocaramiphen hydrochloride],0.235 ± 0.015,0.281 ± 0.0086,0.253 ± 0.0047,0.148 ± 0.0071,0.147 ± 0.0043,0.137 ± 0.0018,0.205 ± 0.059,0.426 ± 0.0056,0.161 ± 0.01,0.18 ± 0.017,0.488 ± 0.054,0.412 ± 0.017,0.324 ± 0.03
C/C(=C(\CCOP(=O)(O)O)SC(=O)c1ccccc1)N(C=O)Cc1cnc(C)nc1N [Benfotiamine],0.2481 ± 0.0011,0.317 ± 0.014,0.257 ± 0.0029,0.205 ± 0.019,0.186 ± 0.006,0.141 ± 0.0056,0.352 ± 0.068,0.41 ± 0.11,0.188 ± 0.0089,0.224 ± 0.032,0.502 ± 0.11,0.404 ± 0.0067,0.359 ± 0.0094
